In PubChem BioAssay (NCATS):
Records with an inconclusive call do not appear. A call without a number means that no potency is given here. The source made the active and inactive calls. The call rests on the fitted dose curve; in most records, active means well fitted cell-killing curve with a large enough effect; inconclusive means small, poorly fitted or top-dose-only effect, or effect the other way; inactive means flat fitted curve, though single readings scatter.

System: CAOV3
Assay: Primary qHTS to identify gynecologic anti-cancer compounds using libraries of approved drugs and bioactive compounds (AID 1345084); further: nearly all actives have a fitted effect of over 55% in size
Details: Gynecologic cancer cell panel viability, ATPlite luminescence, 48 h; series mostly up to 57.5 µM
Text: National Center for Advancing Translational Sciences [NCATS] Assay Overview: Chemotherapeutic drug responses vary from cancer to cancer and from patient to patient. These variations could be caused by a number of factors including patient genomic background, tumor mutations, tumor heterogeneity, and aspects of drug treatment. Chemotherapeutic drug resistance is also a common issue and can lead to ineffective treatment and patient death. Here we have profiled the cell killing effects of thousands of compounds to characterize the responses in three gynecological cancers, identify cancer-selective compounds, and understand the diversity of responses to these compounds from pan-cancer suppressors to single cell line selective compounds. In this assay, we screened a 7,914 compound drug library that included approved drug and bioactive compounds in six ovarian, three cervical, and […] placental cancer cell lines using the ATPlite assay for cell viability. […] The cervical cancer cell lines included HeLa, Ca Ski, and C-33 A. The placental cancer cell lines included JEG-3. HEK 293T cells were used as the control cell line to determine the selectivity index. ATPlite is a luminescence based assay reliant on the conversion of a luciferase substrate to light in the presence of ATP. As a cytotoxic compound will suppress growth and decrease the number of cells, the concentration of ATP will decrease, and less light signal will be detected in the well.
Assay Protocol Summary: 1,000 cells in 4 uL of media were dispensed into white, solid bottom 1536-well plates using a Multidrop Combi (Thermo Scientific). The Assay plates were incubated for 16 hours at 37 C with 5% CO2 in assay plates, followed by the addition of 23 nL of DMSO or drug dissolved in DMSO. Each compound was assayed in five concentrations (0.092, 0.46, 2.3, 11.5, and 57.5 uM), using the automated Wako 1536 Pin Tool workstation and incubated at 37 C with 5% CO2 48 hours. 4 uL of ATPlite, the ATP monitoring reagent, was then added to the each well of the assay plates using the Multidrop Combi reagent dispenser followed by incubation for 15 minutes at room temperature. The resulting luminescence was measured using the ViewLux plate reader.
Potency means the concentration at half of the fitted maximal effect.

Row | Compound | Potency
1 | COc1ccc(C[C@H](C)NC[C@@H](O)c2ccc(O)c(NC=O)c2)cc1 | inactive
2 | CCN(CC)CCOCCOC(=O)C(CC)(CC)c1ccccc1 | inactive
3 | O=C(O)Cc1cc(I)c(Oc2ccc(O)c(I)c2)c(I)c1 | inactive
4 | O=C(OCc1ccccc1)c1ccc(O)cc1 | inactive
5 | CN(C)CCCSc1ccccc1NC(=O)/C=C/c1ccccc1 | inactive
6 | CC(=O)Nc1ccc(NC(=S)NC(=O)c2ccc(C(C)(C)C)cc2)cc1 | inactive
7 | O=C(O)CCC(=O)c1ccc(-c2ccccc2)cc1 | inactive
8 | Nc1ccc(N=Nc2ccccc2)c(N)n1 | inactive
9 | C[C@]12CC[C@@H]3c4ccc(OC(=O)c5ccccc5)cc4CC[C@H]3[C@@H]1CC[C@@H]2O | inactive
10 | CO[C@H]1C[C@@H]2CC[C@@H](C)[C@@](O)(O2)C(=O)C(=O)N2CCCC[C@H]2C(=O)O[C@H]([C@H](C)C[C@@H]2CC[C@@H](OC(=O)C(C)(CO)CO)[C@H](OC)C2)CC(=O)[C@H](C)/C=C(\C)[C@@H](O)[C@@H](OC)C(=O)[C@H](C)C[C@H](C)/C=C/C=C/C=C/1C | inactive
11 | CC1CC(OC(=O)C(O)c2ccccc2)CC(C)(C)C1 (configuration not stated) | inactive
12 | C=C1[C@H](CO)[C@@H](O)C[C@@H]1n1cnc2c(=O)[nH]c(N)nc21 | inactive
13 | CC(C)(C)c1ccc(CN2CCN(C(c3ccccc3)c3ccc(Cl)cc3)CC2)cc1 (configuration not stated) | inactive
14 | C[C@H]1O[C@@H](O[C@H]2[C@@H](O)C[C@H](O[C@H]3[C@@H](O)C[C@H](O[C@H]4CC[C@@]5(C)[C@H](CC[C@@H]6[C@@H]5C[C@@H](O)[C@]5(C)[C@@H](C7=CC(=O)OC7)CC[C@]65O)C4)O[C@@H]3C)O[C@@H]2C)C[C@H](O)[C@@H]1O | 282 nM (active)
15 | C/C(=C\C(=O)OCCCCCCCCC(=O)O)C[C@@H]1OC[C@H](C[C@@H]2O[C@H]2[C@@H](C)[C@H](C)O)[C@@H](O)[C@H]1O | inactive
16 | C=C1CC[C@H](O)CC1=C/C=C1\CCC[C@]2(C)[C@@H]([C@H](C)/C=C/[C@H](C)C(C)C)CC[C@@H]12 | inactive
17 | O=C1c2ccccc2C(=O)c2c1ccc(O)c2O | inactive
